Values joined by “and” are separate entries in the source; they are usually repeats but may differ in a detail not shown here. Equal values may be shown once. This is part of a sample that, as a whole, favours compounds with a hit. Of some 79,000 tested, about 15% had one in any assay. Unmarked numbers belong to inactive results. Active and inactive are the calls of the source. No stated cut-off is given here; in the data, active means growth inhibition above about 70%; inactive means the rest.
Legend:
[1] = NCI Yeast Anticancer Drug Screen. Data for the rad50 strain (AID 155);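 further: 0% = growth of vehicle-only cultures of the same strain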; details: S. cerevisiae rad50 strain growth inhibition, hits give high values; at 50.0 µM unless noted
Method in brief: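 DNA repair mutant yeast, compound exposure, growth read-out; inhibition is taken relative to vehicle.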

[2] = NCI Yeast Anticancer Drug Screen. Data for the mec2-1 strain (AID 157); details: S. cerevisiae mec2-1 strain, hits give high values; at 50.0 µM unless noted
Method in brief: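 Each compound was tested on mec2-1 yeast, a strain altered in DNA damage repair or cell cycle control. Growth inhibition is reported relative to vehicle.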

[3] = NCI Yeast Anticancer Drug Screen. Data for the sgs1 mgt1 strain (AID 161);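 further: 0% = growth of cultures given vehicle only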; details: S. cerevisiae sgs1 mgt1 strain, hits give high values; at 50.0 µM unless noted
Method in brief: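 Read-out: growth inhibition vs vehicle controls. Cells: mutant yeast strain deficient in DNA damage repair.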

[4] = NCI Yeast Anticancer Drug Screen. Data for the cln2 rad14 strain (AID 165);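 further: 0% = growth equal to vehicle treated cultures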; details: S. cerevisiae cln2 rad14 strain, hits give high values; at 50.0 µM unless noted
Method in brief: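 Test compounds were added to cln2 rad14 yeast cultures; inhibition of growth was then determined by comparison with vehicle treatment.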

[5] = NCI Yeast Anticancer Drug Screen. Data for the bub3 strain (AID 167); details: S. cerevisiae bub3 mutant strain, hits give high values; at 50.0 µM unless noted
Method in brief: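 In this screen, a yeast mutant lacking normal mitotic checkpoint function is challenged with compound. Relative growth versus vehicle gives the inhibition value.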

[6] = NCI Yeast Anticancer Drug Screen. Data for the mlh1 rad18 strain (AID 175); details: S. cerevisiae mlh1 rad18 strain growth inhibition, hits give high values; at 50.0 µM unless noted
Method in brief: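 Inhibition values reflect reduced growth of mutant yeast versus vehicle-treated controls following compound exposure; the mutations affect DNA damage repair.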

| SMILES | growth inhibition [1] | growth inhibition [2] | growth inhibition [3] | growth inhibition [4] [%] | growth inhibition [5] | growth inhibition [6] |
| --- | --- | --- | --- | --- | --- | --- |
| O=C(O)CCC(=O)N1c2ccccc2CC1c1c[nH]c2ccccc12 (centres undefined) | -8.45% | -13.9% | -6.55% | 18.6 | 2% | 5.6% |
| C=C1CC2CC[C@@]34C[C@@H]5O[C@@H]6C(O[C@H]7CC[C@H](CC(=O)OC8[C@@H](C)C9OC%10C[C@]%11(C[C@@H]%12O[C@@]%13(C[C@@H](C)[C@@H]%12O%11)C[C@H](C)[C@@H]%11OC%12CC(C(O)CO)OC%12C[C@@H]%11O%13)OC%10CC9O[C@H]8C[C@H]8O[C@@H](CC[C@@H]1O2)C[C@@H](C)C8=C)O[C@@H]7[C@@H]6O3)C5O4 (some centres undefined) | 79.8% (active) | 74.6% (active) | 76.5% (active) | 69.8 | 83.2% (active) | 78.5% (active) |
| N#Cc1c(-c2ccc(Cl)cc2)c(-c2ccc(Cl)cc2)nn(CCOC(=O)CCC(=O)OCCn2nc(-c3ccc(Cl)cc3)c(-c3ccc(Cl)cc3)c(C#N)c2=O)c1=O | -11.7% | 8.95% | 5.5% | -24.4 | 4.75% | 26.4% |
| CCc1n[nH]c(=O)n1NC(=O)c1ccccc1C(=O)O | 15.8% | 11.8% | 15.2% | 20.6 | 25.9% | 16.2% |
| CC1=NN(C(=O)Cc2ccccc2)C(=O)/C1=C\c1ccc(O)cc1 | -18.9% | -36.1% | -47.4% | -4.2 | -13.2% | -29.2% |
| COc1cc(O)c(C(C)=O)c(O)c1 | 9.55% | 16.2% | 9.5% | 16.8 | 29.2% | 18.5% |
| O=C(C1=CCCCC1)c1ccc(-c2ccccc2)cc1 | -4.25% | 11.2% | 2.25% | -14.6 | -6.15% | 4.65% |
| O=C(Nc1ccc2ccccc2c1)c1ccccc1Cl | 1.65% | -4.4% | 21.9% | -7.15 | 17.1% | 32.3% |
| C=CCc1cc(OC)c2c(c1)C(O)CC(c1ccc(OC)c(OC)c1)O2 (centres undefined) | 16.5% | 1.25% | 18.6% | -14.3 | 22.6% | -4% |
| C=CC(=O)OCCN(CCCC)CCCC | -12.9% | -0.2% | -10.9% | -10.8 | 6.75% | 21.5% |
| Cc1ccccc1C(c1ccccc1Cl)[N+](C)(C)C (centres undefined) | 35% | 14.7% | 27.1% | 19.2 | -3.95% | 43.1% |
| COc1cc(CNc2ccccc2)ccc1O | -15.2% | 6.1% | -16.9% | -8.1 | 10.9% | -8.4% |
| CCOC(=O)C(Cc1cc(N)c(Oc2ccc(OC)cc2)c(N)c1)NC(C)=O (centres undefined) | -16.1% | -36.9% | -4.65% | 14.9 | -9.1% | 5.25% |
| CC(=O)NS(=O)(=O)c1ccc(NC(=O)/C=C/C(=O)O)cc1 | 1.1% and -16.6% | -15.7% and -18.1% | -0.45% | -3.05 | -11.7% | 19.9% and -18% |
| CC1=C(c2ccccc2)C(c2ccccc2)=C(C)C1=NNc1ccc([N+](=O)[O-])cc1[N+](=O)[O-] | 10.6% | 11.8% | 0.8% | 16.4 | -3.25% | 1.4% |
| NNC(=O)C(c1ccccc1)c1ccccc1 | 6.4% | -8.95% | -18.8% | 3 | -28.9% | -0.25% |
| COc1cc2c(cc1OCc1ccccc1)C(Cc1cc(Br)sc1Br)=NCC2 | 57.8% | 58.5% | 54% | 50.3 | 70.5% (active) | 43.4% |
| O=C(O)Cc1cc(=O)oc2ccccc12 | 7.4% | -12.3% | 8.2% | -15.8 | -6.8% | 8.75% |
| CCOC(=O)CNC(=O)C(CCC(=O)N(C)O)NC(=O)CCC(N)C(=O)O (centres undefined) | -20.1% | -5.5% | -0.8% | -0.05 | 4.25% | -35.5% |
| O=C(O)c1c(O)cc(=O)oc1-c1ccc(Cl)cc1 | 10.8% | 0.9% | 3.75% | 4 | 10.4% | 4.75% |

| SMILES | growth inhibition [1] | growth inhibition [2] | growth inhibition [3] | growth inhibition [4] [%] | growth inhibition [5] | growth inhibition [6] |
| --- | --- | --- | --- | --- | --- | --- |
| CN(C)c1c2ccccc2c(NC=O)c2ccccc12 | 3.45% | -14.9% | 11.7% | 24.6 | -1.05% | 9% |
| Cc1nc(CO)c(-c2ccc([N+](=O)[O-])cc2)o1 | 0.4% | -4% | -8.75% | -20.4 | -13.1% | -1.5% |
| COc1ccc2c(c1)c(CC(=O)O)c(C)n2Cc1ccccc1 | -13.7% | -16% | -13.7% | -14.8 | 17.4% | -7.65% |
| COc1cc2c(cc1OC)C(=O)c1nccc3ccc(OC)c(c13)O2 | -0.35% | 17.1% | 23.3% | 4.75 | 16.6% | 16.6% |
| COC(=O)C1CCCC1 | 3.75% | -44% | 16.2% | 9.4 | -2.8% | 22.6% |
| O=C(O)c1cc(Cl)c2ccccc2c1O | 46.8% | 45.8% | 46.8% | 31.6 | 42.1% | 33.1% |
| CNCCc1cn(C2OC(CO)C(O)C(O)C2O)cn1 (centres undefined) | -7.15% | -17.6% | -22.3% | -40.9 | -28.4% | -13.3% |
| CCN(CC)CCOC(=O)Cc1cccc2c(=O)cc(-c3ccccc3)oc12 | -1.65% | -11.7% | -3.65% | -3.9 | 14.8% | -53% |
| CC(=O)Nc1cccc(N=Cc2ccc(N(CCOS(C)(=O)=O)CCOS(C)(=O)=O)cc2C)c1 | 73.8% (active) | 70.5% (active) | 40.4% | 22.9 | 13.8% | 93.2% (active) |
| O=C(O)c1ccccc1C(=O)Nn1cnnc1 | -7.55% | 1.15% | -25.9% | 17.2 | -8.1% | -0.1% |
| CCCCN(CCCC)C(=O)C(=O)C(C(=O)c1ccc(OC)cc1)c1ccc(OC)cc1 (centres undefined) | -8.95% | -1.5% | -11.8% | -10.3 | 14.1% | -3.95% |
| O=C1Nc2cc(Br)ccc2C1=O | 7.5% | 23.1% | 2% | 11.8 | 10.4% | 15.2% |
| C=CCOCn1cnc2c(N)ncnc21 | -35.9% | -59.9% | -24.1% | -0.6 | -11.3% | -36% |
| CCN(CC)CC(=O)Nc1cc(Cl)ccc1OC | -4% | -19.8% | -5.75% | -35.3 | 8.9% | -6.25% |
| O=C(O)CC(c1ccccc1)C(CC(=O)O)c1ccccc1 (centres undefined) | -3.8% | 8.75% | 17.6% | 17.2 | 5.95% | 9.85% |
| CCN(CC)CCCCCCNc1cc(O)cc2cccnc12 | 18.5% | 30.8% | 44% | 8.45 | 11.4% | 14.4% |
| CCN(CC)CCNc1cc(OC)c(OC)cc1[N+](=O)[O-] | -35% | 14.4% | 5.7% | -7.45 | -0.45% | -15% |
| CCN(CC)c1cc(C)c2cc(Cc3ccccc3)ccc2n1 | 35.2% | 32.8% | 23.9% | 31.8 | 65.1% | 14.5% |
| Nc1ccc(N)c2c(O)c3ccccc3c(O)c12 | 5.2% | 11.8% | 12.9% | -1.8 | 1.8% | 22% |

Reference: PubChem BioAssay (NCI)
